Where “and” joins values, the source holds several entries; their conditions need not be identical. Identical values can stand only once. This is part of a sample that, as a whole, favours compounds with a hit. Of some 83,000 tested, about 20% had one in any assay.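 Compound tested at a single concentration for 48 hours in 96-well plates; a percent growth value below 10 was scored as active.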 A number with no mark means an inactive call. Calls of active or inactive are those of the source.

The assay has as its system MDA-MB-468 breast. Nature of the assay: NCI-60 one-dose screen, 48 h (100 = growth as untreated, 0 = no growth, -100 = all killed). The conditions noted are these: 10 µM unless noted.
In the case of `O=NN(C(=O)NC1CCC(C(=O)O)CC1)C1CCC(C(=O)O)CC1` (centres undefined), the growth was 96.1%.

For the molecule `CCCCCc1c(C)[nH]c(/C=C2\N=C(c3ccc[nH]3)C=C2Oc2ccccc2)c1C`, the growth was -59.3% [100 µM] (active). Regarding `CC(C)c1ncc([N+](=O)[O-])n1C`, the growth is 104%.

With `O=C(/C=C/C12c3ccccc3C(c3ccccc31)C1C(=O)NC(=O)C12)c1ccc(Br)cc1` (centres undefined), the growth was 42.7%. For the molecule `O=C1Nc2ccccc2[C@]12CC(c1ccccc1)=NN2`, the growth is 56.5%. For the molecule `CCCCN(CCCC)c1cc(C(=O)CCCCCN)c2ccccc2n1`, the growth is 84.5%. Take `CC/C=C\C[C@H](O)C/C=C1/C(=O)C=C[C@@H]1C/C=C\CCCC(=O)OC`: the growth was 3% (active). In the case of `C=C1C(=O)O[C@H]2[C@H]1CC/C(COC(=O)NCc1c[nH]c3ccc(F)cc13)=C\CC[C@@]1(C)O[C@@H]21` it was -58.1% (active). `CN(C)CCNC(=O)c1cccc(-c2cnc3ccc(-c4ccc5c(c4)OCO5)nn23)c1`: the growth is 66.9%.

Take `CCCCn1sc(=O)n(Cc2ccc(CNC(=O)OCc3ccc4c(Cl)cc(Cl)c(O)c4n3)cc2)c1=O`: the growth is 72.4%. In the case of `NC(=S)NNC1CCCCC1`, the growth was 99%. In the case of `CCC(=O)Oc1cc(Cl)c(Cl)cc1Cl`, the growth is 113%. Take `Sc1ccc(Nc2c3ccccc3nc3ccccc23)cc1`: the growth is 44.1%. In the case of `C#C[C@]1(O)CC[C@H]2[C@@H]3CC=C4c5sc(C6CCOCC6)nc5CC[C@]4(C)[C@H]3CC[C@@]21C` it was 68.5%. The value for `COc1cc(CNS(=O)(=O)c2ccc(C)cc2)ccc1OCc1cn(-c2ccc(F)cc2)nn1` was 62.3%; that for `Fc1ccc(Nc2ccnc(N3CCN(c4ccnc5cc(Cl)ccc45)CC3)n2)cc1` was 15.9%; that for `N=S(c1ccccc1[N+](=O)[O-])c1ccccc1[N+](=O)[O-]` was 15.1%. In the case of `O=C(NC1CC1)c1ccc(-c2nc3ccc4[nH]ncc4c3c3c2CCCC3)cc1` it was 8.81% (active); in that of `CNCCCOc1c(Br)cc(CCNC(=O)/C(Cc2ccc(OC)c(Br)c2)=N/O)cc1Br`, 48.5%; in that of `C[C@@H](c1ccc2c(c1)[nH]c1ccc(Cl)cc12)c1nc2ccccc2[nH]1`, -3.2% (active). As to `CCN(CC)CCNc1ccc(CO)c2oc3cc(Cl)ccc3c(=O)c12`, the growth is 68.1%. Turning to `CC(O)c1cccc(/C(N)=N/C(N)=N/c2nc3ccccc3s2)c1` (centres undefined), the growth was 103%.

On to `O=C(NC1CCC(Br)CC1)C1CCCC(S(=O)(=O)NC2CCCCC2)C1` (centres undefined), for which the growth was -3.64% [25 µM] (active).

For the molecule `COc1ccc2nc(-c3cc(-c4cc(OC)c(OC)c(OC)c4)n[nH]3)[nH]c2c1`, the growth is -8.59% (active). In the case of `Cc1ccccc1NC(=O)CN(C)C`, the growth is 107%. In the case of `COc1ccc(-c2nnc(/N=C3/C(=O)Nc4ccc(Br)cc43)o2)cc1` it was 90.7%. Turning to `COc1ccc(N2CCN(CC(=O)N3CCN(c4nnc(-c5ccc(Cl)cc5)c(-c5ccc(Cl)cc5)n4)CC3)CC2)cc1`, the growth was 78.6%. In the case of `O=c1[nH]nc(-c2ccccc2)c2c(-c3ccccc3)onc12` it was 1.46% (active); in that of `Nc1nc(Nc2ccccc2SSc2ccccc2Nc2nc(N)nc(-c3ccc(I)cc3)n2)nc(-c2ccc(I)cc2)n1`, 109%. The value for `Cc1ccc(S(=O)(=O)NCC[C@@H]2C[C@H]2c2cc3ccccc3s2)cc1` was 83.7%. As to `CSc1ccc(/C(=N/N=C(N)N)c2ccc(F)cc2)cc1`, the growth was -34.6% (active). The value for `COc1ccc(-c2cc(-c3ccccc3)nc(N3CCN(CCNc4ccnc5cc(Cl)ccc45)CC3)n2)cc1` was -54.7% (active); that for `Fc1ccc(-c2nn3c(-c4cc(C(F)(F)F)cc(C(F)(F)F)c4)nnc3s2)cc1` was 25.5%. The value for `CCOC(=O)C/C(=C\c1ccccc1)C(C)=O` was 108%. On to `CCOc1ccc(C(=O)Cc2ccccc2)cc1`, for which the growth is 90.2% and 96%.

`O=C(Nc1cccc(-n2cc(-c3ccncc3)c(-c3ccc(Cl)c(O)c3)n2)c1)c1ccc(N2CCOCC2)c(C(F)(F)F)c1`: the growth was 66%. The value for `COc1ccc(NC(=O)c2ccc(Cl)cc2Cl)cc1` was 96.5%. For `CN1CCN(Cc2ccc(NC(=O)c3cncc(C#Cc4cncc5nccnc45)c3)cc2C(F)(F)F)CC1`, the growth is 87%.

On to `Cn1cc(-c2nc(-c3c[nH]c4ncc(F)cc34)cs2)c2cccnc21`, for which the growth was -0.356% (active).

Source of the values: PubChem BioAssay (NCI).
